Records with an inconclusive call do not appear. Calls of active or inactive are those of the source.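 How the source made its calls, unless noted: active means cell viability at or below a set limit in both duplicate runs, the limit being the all-compound median minus 4 SD (cut at about 23% in these data, passing the limit was not always enough); inconclusive means no clear call, values can overlap the other calls; inactive means the rest.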
Experiments:
[1] = Her2 expression decrease, cell viability multiplex – SKBR3 breast tumor cells, AlphaScreen, ATP viability, primary screen (AID 461;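 active means Her2 level under about 52% in both replicate screens, with viability over 70% of control, limit read from the data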;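 on Her2 level: lower value means less Her2 protein in the cells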;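 on viability: percent of carrier control wells set as 100% viability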); settings: SKBR3 Her2 protein level, 18-24 h, measured here: SKBR3 viability, ATP luminescence, at 10 µM
[2] = target: Receptor tyrosine-protein kinase erbB-2 (Homo sapiens) (UniProt P04626); assay: as above; settings: 18-24 h, at 10 µM, stronger effect = lower value
Receptor tyrosine-protein kinase erbB-2 (Homo sapiens), sequence (P04626 whole entry, looked up): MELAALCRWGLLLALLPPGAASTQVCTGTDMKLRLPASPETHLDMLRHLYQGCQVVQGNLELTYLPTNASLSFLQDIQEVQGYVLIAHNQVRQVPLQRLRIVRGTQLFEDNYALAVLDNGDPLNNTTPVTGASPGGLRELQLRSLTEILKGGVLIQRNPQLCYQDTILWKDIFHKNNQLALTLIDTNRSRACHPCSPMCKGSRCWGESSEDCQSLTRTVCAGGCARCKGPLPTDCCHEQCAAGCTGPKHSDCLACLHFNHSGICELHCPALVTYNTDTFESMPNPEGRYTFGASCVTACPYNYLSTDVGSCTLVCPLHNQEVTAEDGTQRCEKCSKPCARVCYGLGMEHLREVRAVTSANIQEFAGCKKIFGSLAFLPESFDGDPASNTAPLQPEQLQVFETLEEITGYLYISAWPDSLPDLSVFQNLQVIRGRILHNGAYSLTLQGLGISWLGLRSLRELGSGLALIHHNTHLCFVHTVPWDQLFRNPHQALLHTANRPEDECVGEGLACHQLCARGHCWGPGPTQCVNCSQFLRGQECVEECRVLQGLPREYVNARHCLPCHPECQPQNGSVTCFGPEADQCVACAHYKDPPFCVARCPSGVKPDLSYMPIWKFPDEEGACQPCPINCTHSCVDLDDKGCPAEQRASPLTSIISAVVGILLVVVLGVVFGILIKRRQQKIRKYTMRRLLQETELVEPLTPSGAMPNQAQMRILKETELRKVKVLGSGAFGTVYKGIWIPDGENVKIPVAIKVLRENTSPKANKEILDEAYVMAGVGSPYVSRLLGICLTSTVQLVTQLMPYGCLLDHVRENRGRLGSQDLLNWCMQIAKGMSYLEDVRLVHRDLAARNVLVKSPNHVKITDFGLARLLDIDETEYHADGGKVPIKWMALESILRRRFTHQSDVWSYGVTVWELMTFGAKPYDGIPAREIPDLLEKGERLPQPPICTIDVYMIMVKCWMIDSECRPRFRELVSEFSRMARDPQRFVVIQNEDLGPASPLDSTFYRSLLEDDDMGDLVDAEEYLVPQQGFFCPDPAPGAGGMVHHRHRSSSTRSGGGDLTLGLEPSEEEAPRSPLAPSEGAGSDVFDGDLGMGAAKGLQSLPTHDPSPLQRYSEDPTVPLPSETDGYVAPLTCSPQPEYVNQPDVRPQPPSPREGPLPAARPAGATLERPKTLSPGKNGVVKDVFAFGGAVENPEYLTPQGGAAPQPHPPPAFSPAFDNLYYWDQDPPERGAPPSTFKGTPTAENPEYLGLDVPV

[3] = reduced viability of SK-BR-3 breast cancer cells – cell-based, 24 h, human, pilot screen (AID 572;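 active means viability at or below 10% of carrier control in both of two separate runs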;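 further: compound exposure lasted between 18 and 24 h rather than exactly 24 h; 100% = carrier-treated control wells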); settings: SK-BR-3 viability, CellTiter-Glo luminescence, at 10 µM, stronger effect = lower value
[4] = HUVEC growth inhibition – cell-based, human, primary screen (AID 575;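 active means viability at or below 30% in both replicate assays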;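 further: 100% = median of untreated cell wells with 0.1% DMSO on each plate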); settings: HUVEC proliferation, CellTiter-Glo luminescence, 72 h; at 10 µM; stronger effect = lower value
[5] = H69AR cell proliferation blockers – human, duplicate replicates, primary screen (AID 580;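 active means viability at or under a set limit in both replicates, limit being median viability minus 3 SD, cut at about 48% in these data, passing the limit was not always enough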;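 further: 100% = mean luminescence of untreated wells and 0% = no signal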); settings: H69AR lung tumor cells viability, ATP luminescence, 72 h; at 10 µM; stronger effect = lower value
[6] = MRP1 drug-resistance reversers in H69AR cells – cell-based, doxorubicin co-treatment, pilot screen (AID 601;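 active means viability loss from added drug above about 55%, and viability with drug at most 40%, in both replicates, limit read from the data, passing the limit was not always enough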); settings: CellTiter-Glo, 72 h, at 10 µM; for differential viability (reversal): stronger effect = higher value
[7] = yeast transport mutant growth inhibition pilot in 384-well plates, post-Golgi transport modulator project (AID 636; in the data active means inhibition above about 31%); settings: absorbance 615 nm, about 18 h, stronger effect = higher value
[8] = growth suppression of yeast trafficking mutant, preliminary HTS, modulators of trafficking downstream of Golgi apparatus project, 1536-format plate, OD 615 nm (AID 637; in the data active means inhibition above about 30%); settings: yeast transport mutant growth, absorbance 615 nm, 18 h; stronger effect = higher value
[9] = S. cerevisiae growth inhibition in permissive medium (OD615), pilot counter-assay for S. cerevisiae lifespan shortening project, permissive growth control (AID 705;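 active means growth inhibition above 25% in both replicates, a cutoff set 3 SD above the mean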); settings: OD615, 24 h, at 10 µM, stronger effect = higher value
[10] = S. cerevisiae growth inhibition in restrictive medium, OD615, pilot screen, restrictive growth control, yeast lifespan reduction project (AID 706;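 active means growth inhibition above a set limit, 3 SD over mean compound inhibition, in both replicates, cut at about 43% in these data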;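 further: modified DeaD lifespan yeast strain shifted to restrictive glucose medium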); settings: OD615, 48 h, at 10 µM, stronger effect = higher value
[11] = doxorubicin toxicity protection in MRP-1 cells – H69AR cells, CellTiter-Glo, duplicate, MRP-1 activator project, pilot screen (AID 807;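 active means viability increase at or above a cutoff of the median across tested compounds plus 3 SD, cut at about 8.5% in these data, passing the limit was not always enough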;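 further: compound pretreatment 18-22 h then 72 h combined with doxorubicin; 0% = doxorubicin alone and 100% = vehicle without doxorubicin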); settings: H69AR viability with doxorubicin, CellTiter-Glo luminescence; at 10 µM; stronger effect = higher value
[12] = viability of HCT116 without oncogenic beta-catenin – human colon tumor cells, pilot screen (AID 823); settings: HCT116 beta-catenin knockout viability, CellTiter-Glo, 60 h; at 10 µM; stronger effect = lower value;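 further: 0% = wells killed by 20 µM Hyamine and 100% = untreated DMSO cell wells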
[13] = viability of PTEN-null HCT116 cells – cell-based, HCT116 clonal line, CellTiter-Glo, pilot screen (AID 824;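 active means viability at or below 27.92% in each of two runs, the all-compound median minus 4 SD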;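 further: 0% = 20 µM Hyamine control and 100% = vehicle cell control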); settings: HCT116 PTEN-deleted viability, 60 h, at 10 µM, stronger effect = lower value
[14] = RAM pathway blockade in budding yeast – dse1pr::URA3 reporter, 5-FOA selection, pilot screen (AID 869;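 active means inhibition over a set limit, the all-compound mean plus 3 SD, in both replicate runs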;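 further: 0% = DMSO wells with no growth and 100% = 10 µM 1-NA-PP1 with full growth; RAM network block rescues cells from 5-FOA so hits raise OD615 growth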); settings: S. cerevisiae dse1pr::URA3 5-FOA growth, OD615, 2 d; at 10 µM; stronger effect = higher value; strain carries analog-sensitive mutant Cbk1 kinase
[15] = RAM signaling pathway blockade in yeast – S. cerevisiae, Pdr1DBD-CYC8 efflux-inhibited sensitized strain, primary screen (AID 1298;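 active means RAM network inhibition above 8.4% in each of two replicates, 3 SD over the compound average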;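 further: 0% = DMSO untreated cells without growth and 100% = 10 µM 1-NA-PP1 full growth; higher means more yeast growth rescued from 5-FOA killing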); settings: S. cerevisiae cbk1-as DSE1-URA3 strain, 5-FOA growth OD615, 2 d; at 50 µM; stronger effect = higher value
[16] = H69AR cells + 2 uM doxorubicin, measured here: viability with 2 uM doxorubicin, stronger effect = lower value
[17] = H69AR cells, compound alone cytotoxicity

CCN(C1CCCCC1)S(=O)(=O)c1ccc(S(=O)(=O)N2CCN(CCC#N)CC2)cc1
87.8%: viability [6, 17]
98.3%: viability [6, 16]
105%: viability [1]
inactive: Her2 level [2] 114% | viability [3] 105% | viability [4] 75.8% | viability [5] 87.8% | differential viability (reversal) ([6]; H69AR cells + 2 uM doxorubicin) -10.4% | inhibition [7] -1.28% | inhibition [8] -3.5% | growth inhibition [9] 4.85% | growth inhibition [10] 3.67% | viability increase [11] -3.47% | viability [12] 86.6% | viability [13] 85.9% | inhibition [14] 0.645% | RAM network inhibition [15] -1.33%

COCCNC(=O)c1ccc(CS(=O)(=O)c2c(Cl)cccc2Cl)o1
84.5%: viability [1]
94.8%: viability [6, 16]
98.9%: viability [6, 17]
inactive: Her2 level [2] 116% | viability [3] 84.5% | viability [4] 84% | viability [5] 98.9% | differential viability (reversal) ([6]; H69AR cells + 2 uM doxorubicin) 4.06% | inhibition [7] -3.47% | inhibition [8] -4.83% | growth inhibition [9] -17.4% | growth inhibition [10] -11.8% | viability increase [11] -1.73% | viability [12] 103% | viability [13] 93% | inhibition [14] 1.32% | RAM network inhibition [15] 1.21%

O=C(c1ccc(=O)[nH]c1)N(Cc1ccco1)C1(C(=O)NC2CCCC2)CCCCC1
102%: viability [1]
104%: viability [6, 17]
inactive: Her2 level [2] 99.5% | viability [3] 102% | viability [4] 102% | viability [5] 104% | differential viability (reversal) ([6]; H69AR cells + 2 uM doxorubicin) 11.9% | inhibition [7] -7.81% | inhibition [8] -3.17% | growth inhibition [9] 2.31% | growth inhibition [10] -5.5% | viability increase [11] -2% | viability [12] 98.6% | viability [13] 100% | inhibition [14] -0.16% | RAM network inhibition [15] 1.35%
91.7%: viability [6, 16]

Cc1cc(NS(=O)(=O)c2ccc(NC(=O)COc3ccccc3C(C)C)cc2)no1
inactive: Her2 level [2] 90.5% | viability [3] 98% | viability [4] 80.9% | viability [5] 88.9% | differential viability (reversal) ([6]; H69AR cells + 2 uM doxorubicin) 1.26% | inhibition [7] -5.2% | inhibition [8] -3.33% | growth inhibition [9] -12% | growth inhibition [10] -18.1% | viability increase [11] -1.38% | viability [12] 93.6% | viability [13] 83.4% | inhibition [14] 2.17% | RAM network inhibition [15] 4.16%
87.6%: viability [6, 16]
98%: viability [1]
88.9%: viability [6, 17]

Cn1c(=O)c(=O)n(C)c2cc(S(=O)(=O)CCC(=O)N3CCOCC3)ccc21
102%: viability [6, 16]
88.5%: viability [1]
95%: viability [6, 17]
inactive: Her2 level [2] 84% | viability [3] 88.5% | viability [4] 106% | viability [5] 95% | differential viability (reversal) ([6]; H69AR cells + 2 uM doxorubicin) -6.71% | inhibition [7] -0.4% | inhibition [8] 12.5% | growth inhibition [9] -2.16% | growth inhibition [10] -4.52% | viability increase [11] -2.26% | viability [12] 103% | viability [13] 102% | inhibition [14] 0.99% | RAM network inhibition [15] 6.32%

CC1CCc2nn(CC(=O)NCc3ccc(F)cc3)cc2C1 (stereo not drawn)
122%: viability [1]
93.6%: viability [6, 16]
inactive: Her2 level [2] 102% | viability [3] 122% | viability [4] 79.4% | viability [5] 89.4% | differential viability (reversal) ([6]; H69AR cells + 2 uM doxorubicin) -4.28% | inhibition [7] -0.51% | inhibition [8] -2.33% | growth inhibition [9] -3.91% | growth inhibition [10] 8.68% | viability increase [11] -2.02% | viability [12] 86.4% | viability [13] 87.6% | inhibition [14] -0.73% | RAM network inhibition [15] 1.16%
89.4%: viability [6, 17]

COC(=O)CSc1nnc(-c2ccncc2)o1
116%: viability [1]
87%: viability [6, 16]
95%: viability [6, 17]
inactive: Her2 level [2] 127% | viability [3] 116% | viability [4] 105% | viability [5] 95% | differential viability (reversal) ([6]; H69AR cells + 2 uM doxorubicin) 7.96% | inhibition [7] -3.25% | inhibition [8] -7.33% | growth inhibition [9] -2.71% | growth inhibition [10] -17.9% | viability increase [11] -2.71% | viability [12] 93.2% | viability [13] 94.2% | inhibition [14] 0.9% | RAM network inhibition [15] 0.67%

CCN1CCN(C(=O)C2CC(c3ccc(F)cc3)=NO2)CC1 (stereo not drawn)
91.5%: viability [1]
99.1%: viability [6, 17]
75.1%: viability [6, 16]
inactive: Her2 level [2] 105% | viability [3] 91.5% | viability [4] 103% | viability [5] 99.1% | differential viability (reversal) ([6]; H69AR cells + 2 uM doxorubicin) 24.1% | inhibition [7] -4.1% | inhibition [8] -6.67% | growth inhibition [9] -3.54% | growth inhibition [10] 3.61% | viability increase [11] 0.82% | viability [12] 95.2% | viability [13] 102% | inhibition [14] 0.095% | RAM network inhibition [15] 2.03%

CCC(Oc1ccccc1)C(=O)Nc1ccccc1OC (stereo not drawn)
inactive: Her2 level [2] 72.5% | viability [3] 86% | viability [4] 99.4% | viability [5] 97.4% | differential viability (reversal) ([6]; H69AR cells + 2 uM doxorubicin) 12.6% | inhibition [7] -6.35% | inhibition [8] 3.61% | growth inhibition [9] -1.92% | growth inhibition [10] 8.91% | viability increase [11] -3.52% | viability [12] 90% | viability [13] 87% | inhibition [14] 1.94% | RAM network inhibition [15] 5.73%
97.4%: viability [6, 17]
84.8%: viability [6, 16]
86%: viability [1]
